Assay results published in publication PMC10668032, “Altered binding affinity of SIX1-Q177R correlates with enhanced WNT5A and WNT pathway effector expression in Wilms tumor”.
Whole data set: some 33,000 sequences, median “e-score” near -0.05, cut for the highest 2% near 0.38. The sample as a whole holds a higher share of the highest values than the screen did.

These sequences were tested against T1, SIX1-Q177R homeodomain (human, UniProt Q15475 108-198, Q177R) (assay: universal protein binding microarray; Universal all-10-mer PBM (8x60K, AMADID 030236), 300 nM GST-tagged protein, Alexa Fluor 488 anti-GST; buffer, salt, pH and temperature not stated (as in Berger); high values mean tight binding). Conditions: protein: ivt; tags: N-terminal GST; dsDNA, one strand shown.
T1 sequence: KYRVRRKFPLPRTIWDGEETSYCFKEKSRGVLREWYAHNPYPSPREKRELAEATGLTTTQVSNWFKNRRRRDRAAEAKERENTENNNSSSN
Method in brief: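 Homeodomains fused to GST were made by in vitro transcription/translation and measured by anti-GST western blot with a recombinant GST standard curve. At 300 nM final concentration, they were applied in duplicate to universal 'all 10-mer' protein binding microarrays (8×60K format).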

| Sequence | binding signal [E-score] |
| --- | --- |
| CACCAATC | 0.287 ± 0.00449 |
| GTATGGTA | 0.159 ± 0.00206 |
| ACCGCGAA | 0.1607 ± 0.000856 |
| GTGTCGAA | 0.448 ± 0.00926 |
| CACCTTAG | 0.286 ± 0.00858 |
| ACCCTAAC | 0.154 ± 0.00793 |
| CACGGAGG | 0.222 ± 0.0241 |
| ACCCCTAG | 0.208 ± 0.00908 |
| CGGGGTAA | 0.235 ± 0.0071 |
| CGGGCGAC | 0.215 ± 0.0122 |
| GATGTGTA | 0.19 ± 0.00781 |
| ACACCGAG | 0.4783 ± 0.00449 |
| CACCTGGG | 0.2794 ± 0.00115 |
| CGCGTATC | 0.155 ± 0.05 |
| CACTAGCA | 0.163 ± 0.00431 |
| CACGTTAC | 0.179 ± 0.0457 |
| GTAATCGA | 0.204 ± 0.015 |
| AACCCCAC | 0.222 ± 0.0452 |
| ACCCAGCG | 0.168 ± 0.00443 |
| ACTCTCCC | 0.163 ± 0.0151 |
| AGATGACA | 0.1652 ± 0.000311 |
| ATCGGGCA | 0.195 ± 0.0164 |
| TCATAACA | 0.23 ± 0.0137 |
| CGAGTCAC | 0.196 ± 0.0324 |
| CTCCCCGC | 0.168 ± 0.0157 |

| Sequence | binding signal [E-score] |
| --- | --- |
| CCGCCCGA | 0.174 ± 0.00646 |
| CGTGTGAC | 0.304 ± 0.0135 |
| ACCCCAGC | 0.235 ± 0.0628 |
| AGAGTATC | 0.238 ± 0.0465 |
| ATGTGGTG | 0.271 ± 0.0248 |
| ACACTTTC | 0.354 ± 0.0256 |
| AGGCACAC | 0.203 ± 0.0019 |
| CACACCGG | 0.418 ± 0.0186 |
| ACACCGGG | 0.4843 ± 0.00112 |
| AAACGGTG | 0.308 ± 0.011 |
| CACACGTA | 0.262 ± 0.0227 |
| CACTTGCA | 0.173 ± 0.0121 |
| AGATGGAG | 0.181 ± 0.00463 |
| ATGACACG | 0.4485 ± 0.00163 |
| GTTGTGTA | 0.255 ± 0.0169 |
| ATCGACAC | 0.436 ± 0.0239 |
| GATACCTA | 0.3275 ± 0.000891 |
| GACGCCGC | 0.151 ± 0.0247 |
| CAACACGA | 0.328 ± 0.0204 |
| CGCACGAC | 0.187 ± 0.0218 |
| GAATACCC | 0.159 ± 0.00629 |
| ATGAGACA | 0.159 ± 0.0072 |
| GACACCAA | 0.475 ± 0.00758 |
| ACTATACG | 0.178 ± 0.015 |
| AAACCCCG | 0.231 ± 0.0422 |

| Sequence | binding signal [E-score] |
| --- | --- |
| ACACCTAC | 0.4555 ± 0.00215 |
| CACCAGCG | 0.22 ± 0.0046 |
| CACACCGC | 0.412 ± 0.0184 |
| CAAACACC | 0.4485 ± 0.00209 |
| GACACCAC | 0.489 ± 0.00507 |
| ACACGACT | 0.411 ± 0.00971 |
| CACGTGTC | 0.398 ± 0.00923 |
| CTCGGCAC | 0.194 ± 0.0445 |
| ATTGGTGC | 0.1599 ± 0.00112 |
| CCCCCGTA | 0.155 ± 0.0244 |
| GATACTCA | 0.16 ± 0.00991 |
| CGGAGTCA | 0.356 ± 0.0051 |
| GCACCAGA | 0.181 ± 0.0305 |
| AAGTGTCA | 0.418 ± 0.0194 |
| CACCAAAA | 0.217 ± 0.0236 |
| TACTCCGA | 0.211 ± 0.0155 |
| CACGATGC | 0.182 ± 0.0345 |
| ACTCCCCA | 0.163 ± 0.025 |
| ACCGGAGT | 0.25 ± 0.0191 |
| ACACGCCG | 0.404 ± 0.009 |
| CAGGGTAA | 0.21 ± 0.00942 |
| ACTGGCAC | 0.152 ± 0.00487 |
| GAGTGCTA | 0.152 ± 0.00664 |
| CACTGTGA | 0.177 ± 0.00305 |
| CGGTGATC | 0.163 ± 0.0497 |

| Sequence | binding signal [E-score] |
| --- | --- |
| ACCCTAGG | 0.1523 ± 0.00136 |
| CACTAACC | 0.17 ± 0.00501 |
| CTCGGGTA | 0.168 ± 0.0141 |
| GGGAGTTA | 0.2077 ± 0.00099 |
| CGTGTGAA | 0.302 ± 0.00315 |
| CCGTACCC | 0.1577 ± 0.00155 |
| GATGACCC | 0.211 ± 0.0466 |
| TACACACA | 0.259 ± 0.0395 |
| TATTTACA | 0.311 ± 0.0362 |
| GCACCACA | 0.154 ± 0.00776 |
| GGTAACAC | 0.432 ± 0.00841 |
| CCCCTACG | 0.181 ± 0.00578 |
| GTGTTACA | 0.4422 ± 0.00139 |
| ACACCGCT | 0.4659 ± 0.00251 |
| AGGCGGTG | 0.2798 ± 0.00206 |
| CGGTGCAC | 0.296 ± 0.017 |
| AGGTGTTC | 0.457 ± 0.00831 |
| GCTACCAC | 0.181 ± 0.00856 |
| GCCCCGCC | 0.175 ± 0.055 |
| GGTGTCAA | 0.49013 ± 0.000481 |
| CACCTTGC | 0.258 ± 0.0162 |
| CTTGACCC | 0.201 ± 0.00951 |
| CCGTGTAC | 0.4382 ± 0.00199 |
| CACCGTAG | 0.255 ± 0.00273 |
| GACACGTA | 0.39 ± 0.0131 |

| Sequence | binding signal [E-score] |
| --- | --- |
| ACGCACCG | 0.177 ± 0.0273 |
| GTGTGGTA | 0.265 ± 0.00181 |
| GGTCGTAC | 0.224 ± 0.0297 |
| CCCCACAG | 0.172 ± 0.025 |
| AGCAACAC | 0.361 ± 0.00441 |
| AGTGTGAG | 0.208 ± 0.00245 |
| GACACTAA | 0.369 ± 0.00967 |
| AAGTGTTG | 0.289 ± 0.02 |
| CGACCCCG | 0.255 ± 0.0544 |
| CGAACGGA | 0.21 ± 0.0321 |
| CACACCTC | 0.403 ± 0.00914 |
| ATAACCCC | 0.266 ± 0.0237 |
| CGCCCAGC | 0.161 ± 0.0486 |
| CGGGGGTA | 0.315 ± 0.029 |
| AACTACAC | 0.445 ± 0.0094 |
| AAGTGTAA | 0.4 ± 0.0567 |
| ACCAATAC | 0.1574 ± 0.000269 |
| GAGGGGAC | 0.2 ± 0.0143 |
| GGGGATAC | 0.254 ± 0.0111 |
| GGTGTGAA | 0.427 ± 0.00482 |
| ACGACCCG | 0.179 ± 0.0515 |
| ACGGTCTC | 0.153 ± 0.00373 |
| TAAGGGTA | 0.163 ± 0.0467 |
| AAGTGTAT | 0.317 ± 0.0537 |
| CTCGATCC | 0.201 ± 0.00608 |

| Sequence | binding signal [E-score] |
| --- | --- |
| CCCAATAC | 0.17 ± 0.00354 |
| ACACGTGA | 0.34 ± 0.0135 |
| CGCGTCAG | 0.154 ± 0.00463 |
| CGTGTCAC | 0.462 ± 0.0133 |
| GTGTCTTA | 0.3629 ± 0.00242 |
| CACGTCGA | 0.177 ± 0.0103 |
| CTAAACAC | 0.364 ± 0.00812 |
| AGGGTGTC | 0.4879 ± 0.00164 |
| AAAGGGGT | 0.162 ± 0.0302 |
| CACGCGTG | 0.317 ± 0.0193 |
| CCCCCGAG | 0.188 ± 0.0196 |
| GGGTACAA | 0.17 ± 0.0208 |
| GTACACTA | 0.432 ± 0.0136 |
| CTATAACA | 0.228 ± 0.0138 |
| GGGTCAAC | 0.223 ± 0.0249 |
| ACGCCACC | 0.194 ± 0.00825 |
| CCCCTCAC | 0.203 ± 0.0371 |
| GGGGTGAC | 0.16 ± 0.0356 |
| CACCAACA | 0.377 ± 0.0268 |
| CGAGTGTA | 0.382 ± 0.0327 |
| ACCCCCGT | 0.273 ± 0.0189 |
| GGGTATAC | 0.262 ± 0.00267 |
| GTGGATCA | 0.161 ± 0.0203 |
| ACACTGAC | 0.381 ± 0.0072 |
| CCTGGGTA | 0.164 ± 0.00425 |

| Sequence | binding signal [E-score] |
| --- | --- |
| AATTGGGG | 0.17 ± 0.027 |
| ACACACTC | 0.314 ± 0.0291 |
| GTACACAC | 0.355 ± 0.0185 |
| AATAACAC | 0.426 ± 0.0299 |
| GTGCTGTA | 0.164 ± 0.0245 |
| CACCAATA | 0.276 ± 0.0342 |
| ACCCCGCT | 0.209 ± 0.0248 |
| AGGTGTAC | 0.4703 ± 0.00148 |
| GACACTCA | 0.422 ± 0.00429 |
| CGCGGGTA | 0.273 ± 0.00467 |
| CAAGGACA | 0.194 ± 0.0363 |
| CGTGTGTA | 0.296 ± 0.0261 |
| ATGTCGTG | 0.222 ± 0.0295 |
| CACCCCCC | 0.341 ± 0.0318 |
| CACGGATC | 0.279 ± 0.0122 |
| ATGGTACA | 0.18 ± 0.0214 |
| ACCACACC | 0.407 ± 0.0186 |
| TACGGACA | 0.168 ± 0.019 |
| ATCTTACA | 0.262 ± 0.0268 |
| CCCCTCAA | 0.161 ± 0.0276 |
| AACACTTG | 0.336 ± 0.0307 |
| ATATAGTG | 0.265 ± 0.00494 |
